# Only some compounds are listed: those with a hit (about 1.1% of all), similar ones and a draw of the others.
# GPT2 inh: blocks human glutamate pyruvate transaminase 2; Q8TD30; Recombinant GPT2, coupled pyruvate oxidase/HRP Amplex Red fluorescence; Potency, µM (series often up to 57.7 µM), without a hit: top-dose activity change, negative = inhibition, hits mostly inhibitors; actives 0.25% (n = 100,000); further: potency means the concentration at half of the fitted maximal effect; nearly all actives have a fitted effect of over 60% in size
#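 Inhibition is scored from Amplex Red fluorescence generated when pyruvate oxidase and HRP act on pyruvate released by GPT2. Reactions contain 10ng/uL enzyme, 250uM a-KG and 2mM L-alanine and run 30 min at room temperature.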
# SNCA viab count: reduces viability of HEK-293 SNCA reporter cells. HEK-293-SNCA-luc viability, GF-AFC fluorescence, 24 h. Potency, µM (highest dose often 57.1 µM), inactives show at the top dose activity change, negative = cytotoxicity, usual class: cytotoxic. actives 0.12% (n = 150,000). AID 1671193;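 further: potency means the concentration at half of the fitted maximal effect; 0% = DMSO-treated cells and -100% = medium-only wells without cells; nearly all actives have a fitted effect of over 30% in size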
#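 HEK-293-SNCA-luc cells (1500/well) plated 24 h, then exposed 24 h to a dilution series; GF-AFC added 30 min at 37C, fluorescence 405/540 nm; normalised to medium-only and DMSO wells, Hill fit.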
# SNCA expr inh: inhibitors of alpha-synuclein (SNCA) gene expression; actives 0.17% (n = 140,000); AID 1671194; Potency, µM (highest dose often 57.2 µM), for inactives: top-dose activity change, negative = inhibition, actives largely listed as inhibitors; HEK-293 SNCA-luciferase knock-in, luminescence, 24 h;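 further: potency means the concentration at half of the fitted maximal effect; plate controls were DMSO cells for no effect and cell-free wells for full effect; nearly all actives have a fitted effect of over 45% in size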
# IP6K1 inhibitor: inhibitors of human IP6K1. IP6K1 kinase, ADP-Glo luminescence, 2 h; hits give low values. actives 0.81% (n = 140,000). activity change, % (series mostly up to about 58 µM); in the data active means activity change below about -25%
# Target sequence (Q92551 whole entry, looked up): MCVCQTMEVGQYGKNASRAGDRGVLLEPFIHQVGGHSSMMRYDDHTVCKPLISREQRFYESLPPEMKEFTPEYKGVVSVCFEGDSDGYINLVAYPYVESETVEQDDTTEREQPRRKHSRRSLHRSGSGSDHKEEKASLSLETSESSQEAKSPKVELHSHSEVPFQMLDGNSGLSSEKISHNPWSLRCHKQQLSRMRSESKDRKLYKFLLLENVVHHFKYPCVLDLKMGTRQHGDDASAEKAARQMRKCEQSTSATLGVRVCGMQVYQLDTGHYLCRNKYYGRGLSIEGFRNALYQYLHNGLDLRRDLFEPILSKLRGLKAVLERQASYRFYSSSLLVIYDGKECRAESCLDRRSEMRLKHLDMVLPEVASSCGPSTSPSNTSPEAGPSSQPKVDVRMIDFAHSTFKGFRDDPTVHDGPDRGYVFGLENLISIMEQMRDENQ
#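 ADP-Glo luminescence measures ADP made by human IP6K1 during a 2 h RT reaction with ATP/IP6 (mix at 1.3 mM/130 uM); top library doses 57.5 and 19.1 uM final.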
# IP6K1 conf: confirmation of human IP6K1 inhibitors; shares compounds with IP6K1 inhibitor; recombinant IP6K1 kinase, ADP-Glo luminescence, 2 h; Potency, µM (series often up to 49 µM), without a hit: at the top dose activity change, negative = inhibition, most hits filed as inhibitors; actives 13% (n = 1,200); AID 1645852; further: potency means the concentration at half of the fitted maximal effect; nearly all actives have a fitted effect of over 65% in size
# * marks the source's active call; other numbers are inactive results; i = inactive; u = inconclusive; x = not tested or not shown; ! = a repeat was not active; [ ] = dose if it differs, or a comment. Unless noted, the call rests on the fitted dose curve; in most records, active means well fitted curve in the direction sought with a large enough effect; inconclusive means small, poorly fitted or top-dose-only effect, or another doubt; inactive means no such curve, though single readings can be large; an effect the other way counts as inactive or inconclusive. Unless noted, on the % scale 0 is the no-effect control and ±100 the full control effect.
SMILES,GPT2 inh,SNCA viab count,SNCA expr inh,IP6K1 inhibitor,IP6K1 conf
O=C(Nc1cnc(N2CCC(N3CCCCC3)CC2)c(C(=O)O)c1)c1ccc(Br)cc1,x,5%,-7%,-34*,u
COc1cccc(-c2nc3cc4c(cc3cc2CN2CCCOCC2)OCO4)c1OC,3%[11.5 µM],-8%,-1%,-35*,-19%
CC(=O)N1CCCN(C(=O)c2cc(-c3cc(Cl)cc(Cl)c3)nc3c2cnn3C)CC1,x,x,x,3,x
COc1ccc(F)cc1-c1ccc(CN2CCC(NC(=O)c3ccccn3)C2)cc1 (stereo unspecified),x,x,x,-2,x
O=C(O)c1cccc(NC(=O)c2cccc(S(=O)(=O)Nc3cccc(C(=O)O)c3)c2)c1,x,3%,23%,-28*,u
CC(C)NC(=O)N1CCCC1C(=O)N1CCC(N2CCCC2=O)CC1 (stereo unspecified),u,u,9%,7,x
O=C(CSc1nc2c(cnn2-c2ccc(F)cc2)c(=O)[nH]1)Nc1ccc(Br)cc1,x,-2%,4%,-28*,-1%
COCCNC(=O)c1ccc2nnc(Cc3ccco3)n2c1,i,4%[87.6 µM],3%[87.6 µM],1,x
O=C(Nc1ccccc1)N1CCCN(c2ccc3nnc(C4CC4)n3n2)CC1,x,x,x,14,x
CCOC(=O)c1c(C)n(-c2ccccc2)c2ccc(OC(=O)c3ccccc3NC(=O)C(C)C)cc12,x,u,u,-13,x
O=C(NCC1CC1)c1ccc2nnc(Cc3ccco3)n2c1,i,-10%[87.6 µM],16%[87.6 µM],-27*!,u
CCOC(=O)C1CCN(Cc2cn3c(-c4ccc(OC)cc4)nnc3s2)CC1,x,-8%,40%,-25*,13%
Cn1nnnc1Sc1ncnc2scc(-c3ccc(C#N)cc3)c12,x,x,x,x,-5%
O=C(Nc1cccc(F)c1)Nc1ccnn1C1CCN(C(=O)C2CCC2)CC1,-1%[11.5 µM],4%,19%,-32*,-5%
COc1ccc(-c2c(C(=O)NC3CC3)nc3sccn23)cc1,-8%[88.5 µM],-10%[87.6 µM],20%[87.6 µM],7,x
Cc1ccc(-c2cc(C(=O)N3CCC(c4nc(C5CCOCC5)no4)C3)c3ccccc3n2)cc1C (stereo unspecified),-4%,u,10µM*,-28*,-2%
CN1CC[C@@H](c2c(O)cc(O)c3c(=O)cc(-c4ccccc4Cl)oc23)[C@@H](O)C1,2%,u,0.22µM*,x,u
Cc1cc(=O)[nH]c2nnc(SCC(=O)Nc3ccc(OC(F)(F)F)cc3)n12,x,2%,7%,-25*,6%
CC1(CNc2ccccc2)COc2ccc(C(=O)NCCc3cnc[nH]3)cc2N1 (stereo unspecified),i,-2%[87.6 µM],-10%[87.6 µM],-40*,u
Cc1noc(C)c1[S+](=O)([O-])N1CCCC(C(=O)N2CCC(N3CCOCC3=O)CC2)C1 (stereo unspecified),i,8%,7%,0,x
COc1ccc(Cn2ccc3nc(C)c(C(=O)Nc4cccc(SC)c4)cc3c2=O)cc1,x,-20%,-12%,-1,x
O=C(Cn1cc(SCc2cccc(F)c2)c2ccccc21)N1CCCC1,x,-4%,104%,-97*,u
O=C(Cn1cc(SCc2cccc(F)c2)c2ccccc21)N1CCOCC1,x,-23%,100%,-1,x
CSc1ccc(CCNC(=O)c2cnc3c(C)cccn3c2=O)cc1,x,13%,31%,-29*,-21%
C=C1c2cccc(O)c2C(O)=C2C(=O)[C@]3(O)C(O)=C(C(N)=O)C(=O)[C@@H](N(C)C)[C@@H]3[C@@H](O)[C@H]12,3%,-22%[23.9 µM],-15%[25.6 µM],-37*,-13%
CCc1ccc2occ(CC(=O)Nc3c(C(=O)c4ccc(C)cc4)oc4ccccc34)c2c1,x,2%,15%,-9,x
CC(C)N(CCC(=O)c1ccc2ccccc2c1)Cc1ccccc1,u,u,8%,-12,9.2µM*
CC(=O)Nc1cc(C2CC2)nn1-c1ccccc1,i,4%[87.6 µM],4%[87.6 µM],-4,x
CCc1cccc(NC(=O)c2cc3c(=O)n(Cc4ccccc4)ccc3nc2C)c1,x,7%,-6%,-27*,31%
COc1ccc(CNC(=O)C2CCCN(Cc3cccc(-c4ccsc4)c3)C2)cc1 (stereo unspecified),x,x,x,-8,x
